Assay outcomes from PubChem.
Casp6 inh – human caspase-6 inhibitors, primary screen, biochemical, VEID-R110 fluorescence, single point, set 2. AID 686996, 2013. purified caspase-6, Z-VEID-R110 cleavage fluorescence. inhibition, % at 12.5 µM. 350,000 compounds, 0.53% hits. P55212;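 active = mean inhibition across replicates at least about 35%, with every replicate also reaching that limit, limit read from the data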
Target sequence (P55212 24-179 limits assumed): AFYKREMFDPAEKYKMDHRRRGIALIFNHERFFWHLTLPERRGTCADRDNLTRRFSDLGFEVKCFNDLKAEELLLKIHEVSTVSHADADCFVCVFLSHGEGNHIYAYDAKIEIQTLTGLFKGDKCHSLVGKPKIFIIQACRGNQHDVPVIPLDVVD
Target sequence (P55212 194-293 limits assumed): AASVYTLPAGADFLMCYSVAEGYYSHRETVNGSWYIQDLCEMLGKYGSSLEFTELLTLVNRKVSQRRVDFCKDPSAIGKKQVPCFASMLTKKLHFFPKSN
INS-1E GSIS act – GLuc luminescence reporter in INS-1E cells, primary screen for activators of glucose-dependent secretion of insulin; INS-1E GLuc reporter insulin secretion, 2-3 h; activation, % at 16.6 µM; 370,000 compounds, 0.61% hits; AID 743287, 2014;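 active = lowest replicate activation of at least 40%, so every replicate reaches that level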
ERAP1 inh – human ERAP1 aminopeptidase inhibitors, primary screen, biochemical, single point, plate reader | Endoplasmic reticulum aminopeptidase 1 (Homo sapiens), Q9NZ08 | recombinant ERAP1, Leu-AMC fluorescence, 60 min | inhibition, % at 10.7 µM | 340,000 compounds, 0.15% hits | AID 652197, 2013;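 active = mean replicate inhibition of at least 30%, or all replicates individually reaching that 30% level; inactive = mean below 30% and not every replicate reaching it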
SIRT5 inh – SIRT5 desuccinylase inhibitors, primary screen, biochemical, fluorescence imaging, single point, set 5. Purified SirT5, succinyl-peptide AMC, trypsin-coupled fluorescence. inhibition, % at 15 µM. AID 652115, 2013. NAD-dependent protein deacylase sirtuin-5, mitochondrial (Homo sapiens), Q9NXA8. 330,000 compounds, 1.1% hits; in the data active = inhibition above about 15%
FGF22 binding – binders of human FGF22 protein, primary screen, FGF22 synaptogenesis inhibitor project, biophysical, thermal shift, single point | Fibroblast growth factor 22 (Homo sapiens), Q9HCT0 | recombinant FGF22 thermal shift, SYPRO orange fluorescence; percent of sucrose octasulfate shift, DMSO zero | activity (Tm shift, normalised), % at 9.99 µM | 340,000 compounds, 1.5% hits;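 active = mean Tm shift, scaled 0 neutral to 100 positive control, at about 1.3% or above, every replicate too, limit read from the data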
Each line names hits and unclear results; the compound was inactive in the other large screens; ! = a repeat was not active. Most compounds without a hit are left out; they make up all but 3.3% or so of the library.

CC(OC(=O)C1COc2ccccc2O1)C(=O)N(C)c1ccccc1 (configuration not stated)	none
COc1ccc(-c2nn(-c3ccccc3)cc2N)cc1	FGF22 binding 43.5
C#Cc1ccc(CN2CCN(Cc3ccsc3)C(CCO)C2)cc1 (configuration not stated)	none (no result: FGF22 binding)
O=C(COC(=O)c1ccc([N+](=O)[O-])o1)Nc1ncc(Cl)cc1Cl	Casp6 inh 61
CCOC(=O)C(=O)N/N=C(/c1ccccc1)c1ccc(OC)cc1	none
CCOC(=O)c1c(C)[nH]c(C(C)=NNC(=O)c2cccs2)c1C	INS-1E GSIS act 53.8
CC(=O)N1[C@H](C(=O)NCC2CC2)[C@@H](CO)[C@@H]2Cn3c(ccc(-c4cccc(F)c4)c3=O)[C@@H]21	none
CCOC(=O)CSc1nc(C)c2cc(C)c(C)cc2n1	SIRT5 inh 17 (no result: INS-1E GSIS act)
O=c1c2ccccc2nnn1Cc1ccccc1	INS-1E GSIS act 45.4
O=C(COc1ccc2c(c1)OCO2)Nc1ccc2c(c1)oc1ccccc12	INS-1E GSIS act 81 (no result: Casp6 inh, ERAP1 inh, SIRT5 inh, FGF22 binding)
CO[C@@H]1CN(C)C(=O)c2cc(NC(=O)C3CC3)ccc2OC[C@@H](C)N(C(=O)c2ccccc2)C[C@@H]1C	none
O=C(N=C1SC2CS(=O)(=O)CC2N1c1ccc(F)c(Cl)c1)C1CC1 (configuration not stated)	INS-1E GSIS act 42
COc1cc(C(=O)N/C(=C\c2cn(S(=O)(=O)N(C)C)c3ccccc23)C(=O)NCCCO)cc(OC)c1OC	FGF22 binding 44 (no result: Casp6 inh)
C[C@@H]1CCCCO[C@H](CN(C)Cc2ccc(Cl)c(Cl)c2)[C@H](C)CN([C@@H](C)CO)C(=O)c2cc(NS(=O)(=O)c3ccccc3)ccc2O1	SIRT5 inh 16
CCCCCCCCN1C(=O)[C@@H](CC(=O)N2CCN(C(=O)C3CC3)CC2)C[C@@]2(C(=O)OC)C1=C[C@H](C1CCCC1)O[C@@H]2C	INS-1E GSIS act 71.8 (no result: SIRT5 inh)
Nc1nccc(-c2ccc(-n3cnc4ccccc43)cc2)n1	SIRT5 inh 21
O=C(CSc1ccc(-c2ccco2)nn1)NC1CCCC1	INS-1E GSIS act 40.1
O=[N+]([O-])c1cccc(Oc2ncccc2[N+](=O)[O-])c1	INS-1E GSIS act 78
CCCCn1c(N)c(N(CC(C)C)C(=O)CC(NC(=O)c2ccccc2)c2ccccc2)c(=O)[nH]c1=O (configuration not stated)	Casp6 inh 64.7
O=C(C[C@@H]1CC[C@H]2[C@@H](COC[C@@H](O)CN2C(=O)Nc2ccc(C(F)(F)F)cc2)O1)NCC1CCCCC1	none
O=C(c1ccccc1NS(=O)(=O)c1ccccc1[N+](=O)[O-])N1CCOCC1	none (no result: Casp6 inh, ERAP1 inh, SIRT5 inh, FGF22 binding)
Nc1nc(-c2ccc(Cl)cc2)nc(-c2ccc(Cl)cc2)n1	SIRT5 inh 29.0 (no result: ERAP1 inh)
CC(C)(C)C1=Nn2c(nnc2-c2ccccc2F)SC1	none
COc1ccccc1C(=O)C1CCCN(C(=O)c2cc(C(C)C)no2)C1 (configuration not stated)	none
CCC(C)NC(=O)C(=O)NC1CCCC1 (configuration not stated)	FGF22 binding 44
C[C@@H]1CN([C@@H](C)CO)C(=O)c2cc(Br)cnc2O[C@H]1CN(C)C(=O)c1ccccc1F	SIRT5 inh 15.1!
Cc1ccc(S(=O)(=O)Oc2cccc([N+](=O)[O-])c2)cc1	FGF22 binding 43.7 (no result: INS-1E GSIS act, SIRT5 inh)
COC/C=C/C1=CC2=CC(=O)C(C)(OC(=O)C3CCCC3)C(=O)C2=CO1 (configuration not stated)	Casp6 inh 36 (no result: SIRT5 inh)
O=S1c2ccccc2Oc2ccccc21	none
CC(=O)NC[C@@H]1[C@@H](c2ccccc2)[C@H](CO)N1C(=O)Cc1cccnc1	none
CCN1C(=O)C(CC(=O)Nc2ccccc2)N(Cc2ccccn2)C1=S (configuration not stated)	none
